High-throughput results deposited in PubChem BioAssay by Broad Institute.
Most compounds without a hit are left out; they make up all but 2.2% or so of the library.
LGR2 antag = Drosophila LGR2 receptor signaling inhibition | actives 0.35% (n = 380,000) | AID 720647 | HEK293 LGR2, CRE-luciferase, bursicon-stimulated, 4 h | inhibition, % at 9.99 µM;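 active = drop in luminescence signal, shown as inhibition above about 50% in the replicate tests, limit read from the data, passing the limit was not always enough; inconclusive = probably only some replicates passing the limit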;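 note: agonist challenge used bursicon conditioned medium at about half maximal strength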
PAX8 reporter = PAX8 transcriptional activity inhibition | inhibition, % at 12.6 µM | RMG-I TPO-luciferase reporter, SteadyGlo, 24 h | AID 652154 | actives 1.2% (n = 360,000);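 active = mean replicate inhibition at least 60% with every replicate also reaching 60%; inconclusive = only one of the two criteria is met; inactive = mean below 60% and not all replicates reaching 60%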;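 note: luciferase light reporting Pax8 driven TPO promoter activity; plate controls were median of neutral control wells for no effect and mitoxantrone controls for full effect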
TRPM1 prom inh = MITF TRPM1 promoter inhibition in SK-MEL-5 cells; SK-MEL-5 TRPM1 promoter luciferase, 24 h; inhibition, % at 12.5 µM; actives 0.83% (n = 330,000);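 active = mean inhibition across replicates of 60% or more, whatever share of single replicates reaches that level; inconclusive = some that reach 60%, reason not given; inactive = mean inhibition across replicates below 60%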
LMP1 NFkB inh = Epstein-Barr LMP1 NF-kappaB reporter inhibition; LMP1-induced NF-kappaB luciferase reporter cells, luminescence; inhibition, % at 12.5 µM; actives 0.69% (n = 350,000); AID 504558; in the data active = inhibition above about 41%; inconclusive = no clear call, values can overlap the other calls;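 note: 0% = neutral control wells and 100% = reference inhibitor control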
EWS-Fli inh = inhibitors of EWS/Fli oncoprotein transcriptional activity; actives 0.67% (n = 350,000); inhibition, % at 12.6 µM; AID 651661; A673 NR0B1-luciferase reporter, viability-normalised;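 active = mean inhibition of at least 50% after viability correction, with every replicate also passing that limit; inconclusive = mean reaches 50% but only one of two replicates passes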;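 note: firefly luciferase signal divided by Alamar Blue viability fluorescence both relative to DMSO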
PGC1a acetyl inh = modulators of PGC1a acetylation. inhibition, % at 15.6 µM. actives 0.17% (n = 350,000). U2OS PGC1a acetylation, AlphaScreen anti-acetyl-lysine; with virally co-expressed GCN5 acetyltransferase;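 active = every replicate shows inhibition of at least 40%; inconclusive = mean inhibition at least 40% but some replicate below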;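 note: 0% = neutral control wells and 100% = positive control wells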
An asterisk follows results filed as active; ? = inconclusive; nt = no result shown.

SMILES	LGR2 antag	PAX8 reporter	TRPM1 prom inh	LMP1 NFkB inh	EWS-Fli inh	PGC1a acetyl inh
O=C(N/N=C/c1cccc2ccccc12)c1cc(C2CC2)[nH]n1	-27	-10	-52	53*	-68	0
O=C(NCc1ccco1)c1cccc2ccccc12	nt	nt	-1	3	nt	-7
Cc1noc(C)c1S(=O)(=O)Nc1ccc2c(c1)C(=O)N([C@H](C)CO)C[C@H](C)[C@H](CN(C)C(=O)Nc1ccc(C(F)(F)F)cc1)OCCCC[C@H](C)O2	-6	68*	nt	nt	0	-6
O=C(Oc1c(CN2CCOCC2)cc(Cl)c2cccnc12)c1ccccc1Cl	11	46	76*	71*	21	15
CC(C)CC#Cc1cnc2c(c1)C(=O)N([C@@H](C)CO)C[C@@H](C)[C@@H](CN(C)C(=O)CCN1CCCCC1)O2	-20	nt	nt	nt	-5	13
O=C(CC1CC1)N[C@@H]1CC[C@H](CCNS(=O)(=O)c2ccc(Cl)cc2)O[C@@H]1CO	10	-14	nt	nt	3	-12
CC(=O)N1[C@H](CO)[C@H](c2ccccc2)[C@@H]1CN(C(=O)c1ccccc1)C(C)C	17	7	nt	nt	-8	0
N#Cc1cccc(-c2ccc3c(c2)[C@@H]2[C@@H](CCN2S(=O)(=O)c2ccc(F)cc2)[C@@H](CO)N3)c1	13	76*	nt	nt	2	7
Oc1c(N=NC(=S)Nc2ccccc2F)c2ccccc2n1Cc1cccc(Cl)c1	9	3	16	44*	27	-1
O=C(N/N=C\C=C\c1ccc([N+](=O)[O-])o1)c1cccs1	-6	16	83*	-67	10	nt
COc1ccc(OC)c2sc(N(CCCN(C)C)C(=O)CCS(=O)(=O)c3ccccc3)nc12	25	108*	21	19	43	nt
CCCOc1cc(N)ccc1C(=O)OCCN(CC)CC	7	1	7	-3	0	-7
C[C@H]1CN([C@@H](C)CO)S(=O)(=O)c2ccc(/C=C/c3ccccc3)cc2O[C@@H]1CN(C)C(=O)c1ccncc1	27	nt	nt	nt	5	-5
CCOc1ccc(Nc2nc(NCc3ccco3)nc(N)c2[N+](=O)[O-])cc1	-15	1	-17	-5	-10	72*
COc1ccc(CNC(=O)C[C@H]2C=C[C@H](NS(=O)(=O)c3cccc(OC)c3)[C@@H](CO)O2)cc1	2	nt	nt	nt	3	4
O=C(Nc1ccc(Cl)cc1)Nc1ccc(N2CCCC2)c(S(=O)(=O)Nc2ccccc2Cl)c1	42	101*	71*	39	nt	nt
C[C@H](CO)N1C[C@H](C)[C@H](CN(C)Cc2ccncc2)Oc2c(NC(=O)Nc3ccc(F)cc3)cccc2C1=O	-3	-11	nt	nt	11	-2
CCOc1cc(/C=C2/NC(=S)NC2=O)ccc1OCc1ccc([N+](=O)[O-])cc1	-1	nt	63*	-1	nt	1
CCCNC(=O)N[C@H]1C=C[C@@H](CC(=O)NC2CCCCC2)O[C@@H]1CO	19	-3	nt	nt	0	-6
CC(Oc1ccccc1)C(=O)Nc1nc(-c2ccncc2)cs1 (configuration not stated)	-3	-5	-12	3	5	nt
Cc1ccc(-c2csc3ncnc(SCC(=O)c4ccc5c(c4)OCCO5)c23)cc1	nt	nt	15	-4	nt	-9
COc1ccc(NC(=O)N(C)C[C@@H]2Oc3ccc(NC(=O)C4CC4)cc3C(=O)N([C@@H](C)CO)C[C@@H]2C)cc1	-5	-19	nt	nt	-5	-4
O=C(c1ccccc1)c1ccc2ccccc2c1	-78	-120	-56	-14	-107	10
C[C@H]1CN([C@@H](C)CO)C(=O)c2cc(NC(=O)Nc3ccccc3)ccc2O[C@@H]1CN(C)C(=O)Nc1cccc2ccccc12	4	nt	nt	nt	11	-8
Cc1ccc(-c2csc(=Nc3cccnc3)n2CCCn2ccnc2)cc1C	nt	-7	3	47*	-4	nt
SMILES	LGR2 antag	PAX8 reporter	TRPM1 prom inh	LMP1 NFkB inh	EWS-Fli inh	PGC1a acetyl inh
COc1cc2c(c(OC)c1OC)-c1ccc(SC)c(=O)cc1C(NC(=O)c1ccccc1)CC2 (configuration not stated)	-5	67*	40	-8	30	-7
COc1ccc(-n2c(C)cc(C(=O)CCl)c2C)cc1	11	1	95*	22	61*	-13
CS(=O)(=O)c1nc(S(=O)(=O)c2ccc(Cl)cc2)c(N2CCOCC2)s1	5	12	67*	8	17	4
COc1cc2c(CCNC(C)=O)c[nH]c2cc1Cl	nt	-23	-11	74*	-6	-5
Cc1c(C)n(CCc2ccccc2)c2ncnc(NCCCO)c12	-73	-106	-92	-37	-162	nt
CN(Cc1ccccc1)C1=CC(=[N+]2CCCCC2)CC(C)(C)C1	17	74*	77*	44*	23	-1
CC1CCc2c(sc(NC(=O)Cn3cnc([N+](=O)[O-])n3)c2C(N)=O)C1 (configuration not stated)	20	-9	1	-9	-3	nt
CO[C@@H]1CN(C)C(=O)c2ccc(NC(=O)NC3CCCCC3)cc2OC[C@@H](C)N(CCc2ccccc2)C[C@H]1C	25	66*	nt	nt	7	5
Cc1nc2sc(C(c3ccco3)N3CCN(c4ccccc4)CC3)c(O)n2n1 (configuration not stated)	nt	14	nt	-3	1	nt
COc1ccc(N/N=C(\C#N)C(=N)SCc2ccccc2)cc1	67*	10	26	35	-9	22
CCCC(=O)Nc1ccc2c(c1)C(=O)N(C)C[C@H](OC)[C@H](C)CN(C(=O)CN(C)C)[C@@H](C)CO2	-5	nt	nt	nt	-1	1
CCC(C)(C)C1CCC(=NNC(=S)Nc2ccccc2)CC1 (configuration not stated)	-11	-18	-3	-5	-3	-6
Cc1ccc(NC(=O)c2nc(S(=O)(=O)Cc3ccccc3)ncc2Cl)cc1	4	?	95*	24	61*	nt
Cc1nnc(NC(=O)c2nc(S(=O)(=O)Cc3ccccc3)ncc2Cl)s1	-29	6	35	25	58*	-42
N#Cc1c(Oc2ccc3ccccc3c2)sc(C(=O)c2ccccc2)c1N	nt	nt	22	58*	nt	11
C[C@@H]1CN([C@@H](C)CO)C(=O)Cc2cc(NC(=O)C3CCCCC3)ccc2O[C@H]1CN(C)Cc1ccc(Cl)c(Cl)c1	18	95*	nt	nt	9	13
COCCCn1cnnc1SCC(=O)Nc1ccc(S(=O)(=O)N2CCCC2)cc1	nt	nt	4	60*	nt	13
COc1cccc(/C=C2\SC(=S)N(CCCC(=O)Nc3cc(C)on3)C2=O)c1	4	nt	-9	-2	49	2
